Data as given in PubChem BioAssay AID1508600 (Functional Genomics Laboratory (NCATS/FGL), 2020).
The whole screen tested about 53,000 sequences, of which about 3,700 (7%) were called active. This is one part of a sample in which actives are shown more often than they occur.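 How the source made its calls: active means gene knockdowns whose robust z-score for IL-1 alpha signal is at least 2 or at most -2, so actives lie on both sides; inactive means the rest.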

Test: Components of the Cytosolic LPS Sensing Pathway: Gene Identification via Genome-wide siRNA Screen;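 further: robust z of the log signal after scaling to non-targeting control siRNA wells of the plate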
Conditions: RAW264.7 macrophages, IL-1a HTRF, actives lie on both sides, screened at 100 nM (by protocol), cells primed 5 h with Pam3CSK4 first
Outline: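 RAW264.7; siRNA 100 nM final, RNAiMAX, 48h 37 degrees C; Pam3CSK4 5 h; LipidA + TransIT-TKO 24 h; IL-1a HTRF; CellTiter-Glo viability; robust z vs negative-control median.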

z-score, active:
CCGAAAAAUAUGUUUUCCGTT against Mettl4 2.87, GGUUUCCAUGGUAACGUGGTT against Tns1 2.24, GGUACUGAGGUGAGCCUCUTT against Myocd -2.45, GGUUGGAAAUUGGACAGGATT against Col6a3 2.22, GGCAAUGGAGAGAGAGAUGTT against Patl1 -2.36, CCAUUUAAUCCAUAUUUCCTT against Gnao1 -2.05, GCUCAAACGAAAUGAUUCATT against Gys2 2.01, GGAAGCAAACUUAAAGUGUTT against Ewsr1 2.17, GGCAGUAAGGCUCCAAUCUTT against Tcp10a -2.1, GGAGGUUUUCCACCACUUGTT against Efcc1 -2.04, GGACCUAUUACCUCAAUGATT against Spatc1l -2.59, GGAAAGAAACUUAAAGUGGTT against Tfdp1 2.64, GGGAAAUUUCUCUACAUCUTT against Npas1 2.2, GGAUACCAAGAUUCCAAAUTT against Pik3r4 2.19, GGUUAUUUGGAAGUGCUACTT against Esx1 2.81, GGCAGAUGUGUUUGCUUUUTT against Pbk 3.51, CCCACAGUGCAAAAAUGACTT against Olfr663 -2.26, CCUGCUGGGAUUUAUUCAATT against Pmvk 2.52, GCCAGCGACCUUUAGUACATT against Cmtm1 2.08, GGCGACAAGCAACUUAUAATT against Mgat4c 3.25, GGAGAAAGAGCAGAGUCUGTT against Cep250 -2.04, CCACCUAUCAGGAUUCAACTT against Sf3b6 -3.37

z-score, inactive:
GGAAUAUUACCAGUCGGAATT against Marveld3 0.469, GCCAAGAGCACAUCUGCUATT against Suco -1.65, GCAAUAUUUCAGCACACUGTT against Txndc16 -1.08, GGAACUUGGCCUACUUAUGTT against C130071C03Rik 0.718, CAGCUGAGAUUGAUGGCCATT against Olfr313 -0.6, GGUGGCUCAGAAAUCCUAUTT against Rbpjl -0.206, GGAAGAUGAGAAAAUUCCATT against Ccni -0.44, CGGUCAUGUCUACAUGUGCTT against Cfp -0.0864, GCUAAUGAUACAGAAGUUGTT against Snrpb2 0.661, CCUUGGGACAAGCAUAUAUTT against Psg25 0.901, GGGCAGAUGUAAUUCUUGUTT against Ctsm 1.91, GCCCACACUUGCUAAUGAATT against Ppp1r26 0.468, GGAUGUGUCUCACUUCUUGTT against Th -1.5, CCUGAAUGACCUAGGGCCUTT against Adam8 0.286, GGAGACCUUCAGCUUGGAATT against Zfp260 0.0537, GGUGUGAUUGAAGAAGCGGTT against Gpr37 -0.463, GCCAUGGGUCUCAGAAAGATT against Zxda -0.247, GGUGCUGGAGAAGAACAUGTT against Map2k3 1.51, GGCUUAUGUUUGCUUUGUUTT against Piwil1 0.0916, GGAAUUGAAACCUGAUGUUTT against Srfbp1 0.239, GCUAUGGUAGCUGAUAACATT against Rell1 1.21, CGAAAACAAUUACGUCUAUTT against Rfwd3 1.15, GGGAACUGCACAAUACAAATT against Ccdc122 1.91, CCAGGAACCUAUUGAAUCUTT against Plpp7 1.15, GGGUCUAUCAGCUACAUCATT against Acsl6 -1.28, GCCAUCAUCUUUGUUUAGUTT against Gm4952 -0.684, GGACACACUCUACUUCCCATT against Mrgprg -0.196, GGCCUACAGGACAAAGUUUTT against Comt 0.394, CCAACCUAAACAAUGCAUUTT against Actn4 -0.431, GGAAUAACAGCCUUGUAUUTT against Slc25a15 -0.145, GGUGAGACUAUAAAGAUAATT against Piwil4 0.841, GGAAGACAAUAAGAAGUGGTT against Niban2 -0.576, GGCAUUACAGUGUUUCUGCTT against Tgfbr1 -0.288, GGUGCAAGAUAGUACGAUGTT against Gle1 -0.649, GUCAGAACAAAACCAAAUGTT against E330013P04Rik -0.152, GCAUUCGAAGCUCUUCUAATT against 4930474M22Rik -1.89, GGUAUUCCUGUCUCAGGUCTT against Matn1 -0.59, GCUUACCUGCUGUCUUAAUTT against F630003A18Rik 0.42, GGUUAUUCAAAAAUGCAACTT against Rcor1 -0.559, GCAGGUCCUGACCUAUGUGTT against Cyp27b1 -0.556, CGGCUUCUUAGGAAACUCUTT against Olfr358 -0.369, GCACUGUCGCAUCAUCAGATT against D230025D16Rik 1.83, GGAAGAAGGAACAUGAUCUTT against Mrpl52 -0.928, GGACCUGAAUAAGACUAUUTT against Lgmn -0.429, GGUUAUAAAACUAUGGAACTT against Map2k5 0.133, GGGAUUGGUUAUUUUACAUTT against Trmt12 -0.578, GCCAAUCUCUGCUAGAUACTT against Slc46a1 0.447, GGACUAUGUCUUUGACAAATT against Cdyl2 -0.133, CCAAGUUAGUGGAUGAAUGTT against Ugt2b35 -0.555, GGCCUUGGCAAUUAUUUGUTT against Syap1 -0.0759, GCUGUUUCCCAGAGAAGAATT against Defb2 -0.814, GGGAUAAAGAUGAAGAACUTT against Tmem167b 1.31, GUCUCUUUGCCCUGUGCUATT against Vmn1r239-ps 0.0206, UGGCAAAAAGGUGAUAACUTT against Hbb-b2 0.86, GCUAGAAAUAAGGCUGCACTT against Plekhg6 -1.2, GCUGCUACGUGUUCAAGGUTT against Ctss 0.00488, GGACUCCUCCCAAGACGAATT against Avil -0.118, UCAUUGAGAAAGGAGAAGATT against Cox17 -0.547, AUAAGAUGUUGCUCGGAACTT against Olfr1193 1.26, GGUGAAACAGCGAAUAGGUTT against Zfp428 -0.168, GGAGAUUGGACCACUAUGATT against Sec24d -1.31, GGUUCUGGAAAGUUCUCUGTT against Sorcs2 -0.0101, GGUUGAAGAGCAUGAGAGCTT against A330041J22Rik 1.01, CCAAGUCAGUGCUGUAAAGTT against F830104G03Rik -1.58, CCAGUUCUUAACAUUGUGUTT against Syap1 -1.13, GACCAUCUCCUUUACGGGCTT against Olfr71 0.133, GGCUUUAACAUCAAAGCAATT against Mgarp 0.0459, GGGAUGCUUUUGGCCCAAATT against Rita1 0.901, GUCCUCGUAGGAACAGCAUTT against Olfr1265 -1.52, GGUCCUAACAUCCAGAGUGTT against Zfp438 -1.06, CCUAAAAGCAGGCCAAAAUTT against Dhx29 -1.26, GGGAUACUUUUUAUUCAGGTT against Nmu -0.0461, GGGAAAGUUAAUAUCAAGATT against Ephb4 0.185, GAUGUUCUGCAUCUACUUUTT against Olfr545 1.46, CCGUCUUUGUGCUAUGCUGTT against Sstr4 1.56, GCCACUACAUAAAAUAGUCTT against Ube2z 0.0966, GGUGUUAGCUUCUCAAAAUTT against Cltrn 0.497, GGCAAUGUGCCCAAUAUCATT against Rfc2 -1.61, CCUGAGACUGCAUCUUUUCTT against Slc10a7 -0.693, GGAGAAUUAAAAUGUGAAGTT against Hsd17b4 0.161, CCCAGGUGAGACCUUUACCTT against Fndc3b -1.76, GGGACAACAUUCAAAGGUCTT against Hdgfl1 -0.322, CCCUCCAGUAAAUUUUAAGTT against Sox6 1.7, GGGCAAAUCCUUUAGUUUGTT against Siae -0.62, CCUGAACGACAGAUUGGCATT against Krt20 -0.697, GGCUAAUAGACUUAUUAGGTT against Cdip1 0.45
